Results taken from PubChem BioAssay (Tox21).
Where “and” joins values, the source holds several entries; their conditions need not be identical. Equal values may be shown once. Records with an inconclusive call do not appear. Where a call stands in place of a potency, no number is given. Calls of active or inactive are those of the source. Calls come from the whole dose curve; as a rule, active = well fitted curve in the direction sought with a large enough effect in the repeat runs; inconclusive = weak or mixed curves; inactive = no such curve, though single readings can be large; an effect the other way counts as inactive or inconclusive.

Assay: qHTS assay for small molecule disruptors of the mitochondrial membrane potential (AID 720635); note: potency is the fitted concentration of half-maximal effect
Conditions: HepG2 mitochondrial membrane potential, Mito-MPS dye ratio; series mostly up to 83.2 µM
Procedure, shortened: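 HepG2 cells (2,000/well) attached overnight at 37C, then took compound for 1 hr at 37C, 5% CO2. Mito-MPS dye was added for 30 min; fluorescence was read at 490/535 nm (monomers) and 540/590 nm (aggregates).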
For CNCC[C@H](Oc1cccc2ccccc12)c1cccs1, the Potency was 13.3 µM (active). With C[C@]12CC[C@H]3C(=CCc4cc(O)ccc43)[C@@H]1CCC2=O the Potency was 19.3 µM (active). For CN1[C@@H]2CC[C@H]1CC(OC(=O)C(CO)c1ccccc1)C2 (some centres not stated), the Potency was “inactive”. In the case of O=C1Nc2ccc(Cl)cc2[C@@](C#CC2CC2)(C(F)(F)F)O1, the Potency is reported as 4.73 µM (active). With C[C@H]1O[C@@H](O[C@H]2[C@@H](O)C[C@H](O[C@H]3[C@@H](O)C[C@H](O[C@H]4CC[C@@]5(C)[C@H](CC[C@@H]6[C@@H]5C[C@@H](O)[C@]5(C)[C@@H](C7=CC(=O)OC7)CC[C@]65O)C4)O[C@@H]3C)O[C@@H]2C)C[C@H](O)[C@@H]1O the Potency was 298 nM (active) and 1.37 µM (active) and 604 nM (active). For CC1=C(/C=C/C(C)=C/C=C/C(C)=C\C=O)C(C)(C)CCC1, the Potency was 57.9 µM (active). With CC(C)(C)CC(C)(C)c1ccccc1O the Potency was 2.18 µM (active). With NC1(c2ccc(-c3nc4ccn5c(=O)[nH]nc5c4cc3-c3ccccc3)cc2)CCC1 the Potency was 13.3 µM (active).

Assay: qHTS assay to test for compound auto fluorescence at 590 nm (red) in HepG2 cells (AID 720674)
Conditions: HepG2 autofluorescence, red 540/590 nm, 1 h; series mostly up to 91.3 µM
Procedure, shortened: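 Intrinsic compound fluorescence in the red window (Ex/Em 540/590 nm) is measured in attached HepG2 cells exposed for 1 hr, DMSO vehicle as baseline, benchmarked to Rose Bengal sodium.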
In the case of C=C(c1ccc(C(=O)O)cc1)c1cc2c(cc1C)C(C)(C)CCC2(C)C, the Potency is reported as “inactive”. In the case of CN1[C@@H]2CC[C@@H]1CC(OC(=O)C(CO)c1ccccc1)C2 (some centres not stated), the Potency is reported as “inactive”. In the case of CN(C)c1ccc(N=Nc2ccccc2C(=O)O)cc1, the Potency is reported as “inactive”. With O=C1c2c(O)ccc(O)c2C(=O)c2c(NCCNCCO)ccc(NCCNCCO)c21 the fluorescence, relative to Rose Bengal was 0.231% [at 18.6 µM] (inactive). With CCCCCCCC/C=C\CCCCCCCC(=O)N(C)CC(=O)O the Potency was “inactive”. With Clc1ccc(C(Cn2ccnc2)OCc2ccsc2Cl)c(Cl)c1 (configuration not stated) the Potency was “inactive”. With CCCCOc1ccc(C(=O)CCN2CCCCC2)cc1 the fluorescence, relative to Rose Bengal was 0.0479% [at 18.6 µM] (inactive). In the case of COc1ccc2sc(C(=O)Nc3nnn[nH]3)c(OC(C)C)c2c1, the Potency is reported as “inactive”. With Cc1c(-c2ccc(O)cc2)n(Cc2ccc(OCCN3CCCCCC3)cc2)c2ccc(O)cc12 the Potency was “inactive”. For CN(C)c1ccc(N=NS(=O)(=O)O)cc1, the Potency was “inactive”. With c1cc(OCC2CO2)cc(OCC2CO2)c1 (configuration not stated) the Potency was “inactive”. In the case of Cc1cc2c(C(C)C)c(O)c(O)c(C=O)c2c(O)c1-c1c(C)cc2c(C(C)C)c(O)c(O)c(C=O)c2c1O, the Potency is reported as “inactive”. For C=C[C@](C)(O)CC[C@@H]1[C@@]2(C)CCCC(C)(C)[C@@H]2CC[C@@]1(C)O, the Potency was “inactive”. In the case of CC(=O)OC(OC(C)=O)c1ccc([N+](=O)[O-])o1, the Potency is reported as “inactive”. For COC(=O)C1=C(C)NC(C)=C(C(=O)OCCCN2CCC(c3ccccc3)(c3ccccc3)CC2)C1c1cccc([N+](=O)[O-])c1 (configuration not stated), the Potency was “inactive”. With CC=O the Potency was “inactive”. For CCN(CC)CCOc1ccc(C(O)(Cc2ccc(Cl)cc2)c2ccc(C)cc2)cc1 (configuration not stated), the Potency was “inactive”. With N#CSCSc1nc2ccccc2s1 the Potency was “inactive”. In the case of S=C(SSSSSSC(=S)N1CCCCC1)N1CCCCC1, the fluorescence, relative to Rose Bengal is reported as -0.0183% [at 18.6 µM] (inactive). In the case of Cc1cc(Nc2ccc(O)cc2)ccc1N, the Potency is reported as “inactive”. With CCCCCCOc1cc(C)c(O)c(C)c1C the Potency was “inactive”. In the case of NC(=O)c1nc(-c2cccc(-c3cc(F)ccc3OCC(F)(F)C(F)(F)F)c2)n[nH]1, the Potency is reported as “inactive”. For COC(=O)[C@]1(C)CCC[C@@]2(C)[C@H]1CC=C1C=C(C(C)C)CC[C@@H]12, the Potency was “inactive”. In the case of O=C1NC2CCCCN2C12CCN(CCCN1c3ccccc3CCc3ccc(Cl)cc31)CC2 (configuration not stated), the Potency is reported as “inactive”. For NCCCC(O)(P(=O)(O)O)P(=O)(O)O, the Potency was “inactive”. For Oc1ccc(-c2ccc(O)cc2)cc1, the Potency was “inactive”. In the case of CNCC[C@H](Oc1cccc2ccccc12)c1cccs1, the Potency is reported as “inactive”. In the case of SCCCCCCCCS, the Potency is reported as “inactive”. With NC(=O)C(=O)N/N=C/c1ccc([N+](=O)[O-])o1 the Potency was “inactive”. With C[C@]12CC[C@H]3C(=CCc4cc(O)ccc43)[C@@H]1CCC2=O the Potency was “inactive”. In the case of CN1[C@@H]2CC[C@H]1CC(OC(=O)C(CO)c1ccccc1)C2 (some centres not stated), the Potency is reported as “inactive”. In the case of O=C1Nc2ccc(Cl)cc2[C@@](C#CC2CC2)(C(F)(F)F)O1, the Potency is reported as “inactive”. With C[C@H]1O[C@@H](O[C@H]2[C@@H](O)C[C@H](O[C@H]3[C@@H](O)C[C@H](O[C@H]4CC[C@@]5(C)[C@H](CC[C@@H]6[C@@H]5C[C@@H](O)[C@]5(C)[C@@H](C7=CC(=O)OC7)CC[C@]65O)C4)O[C@@H]3C)O[C@@H]2C)C[C@H](O)[C@@H]1O the Potency was “inactive”. With CC1=C(/C=C/C(C)=C/C=C/C(C)=C\C=O)C(C)(C)CCC1 the Potency was “inactive”. For CC(C)(C)CC(C)(C)c1ccccc1O, the Potency was “inactive”. In the case of CN(C)CCCN1c2ccccc2CCc2ccccc21, the Potency is reported as “inactive”. For NC1(c2ccc(-c3nc4ccn5c(=O)[nH]nc5c4cc3-c3ccccc3)cc2)CCC1, the Potency was “inactive”.

Assay: qHTS assay to test for compound auto fluorescence at 535 nm (green) in HepG2 cells (AID 720675)
Conditions: green autofluorescence 485/535 nm, 1 h; series mostly up to 91.3 µM
With C=C(c1ccc(C(=O)O)cc1)c1cc2c(cc1C)C(C)(C)CCC2(C)C the Potency was “inactive”. In the case of CN1[C@@H]2CC[C@@H]1CC(OC(=O)C(CO)c1ccccc1)C2 (some centres not stated), the Potency is reported as “inactive”. With CN(C)c1ccc(N=Nc2ccccc2C(=O)O)cc1 the Potency was “inactive”. In the case of O=C1c2c(O)ccc(O)c2C(=O)c2c(NCCNCCO)ccc(NCCNCCO)c21, the fluorescence, % of fluorescein control is reported as -0.149% [at 18.6 µM] (inactive). With CCCCCCCC/C=C\CCCCCCCC(=O)N(C)CC(=O)O the Potency was “inactive”. For Clc1ccc(C(Cn2ccnc2)OCc2ccsc2Cl)c(Cl)c1 (configuration not stated), the Potency was “inactive”. For CCCCOc1ccc(C(=O)CCN2CCCCC2)cc1, the fluorescence, % of fluorescein control was 0.0117% [at 18.6 µM] (inactive). For COc1ccc2sc(C(=O)Nc3nnn[nH]3)c(OC(C)C)c2c1, the Potency was “inactive”. With Cc1c(-c2ccc(O)cc2)n(Cc2ccc(OCCN3CCCCCC3)cc2)c2ccc(O)cc12 the Potency was “inactive”. With CN(C)c1ccc(N=NS(=O)(=O)O)cc1 the Potency was “inactive”. For c1cc(OCC2CO2)cc(OCC2CO2)c1 (configuration not stated), the Potency was “inactive”. For Cc1cc2c(C(C)C)c(O)c(O)c(C=O)c2c(O)c1-c1c(C)cc2c(C(C)C)c(O)c(O)c(C=O)c2c1O, the Potency was “inactive”. For C=C[C@](C)(O)CC[C@@H]1[C@@]2(C)CCCC(C)(C)[C@@H]2CC[C@@]1(C)O, the Potency was “inactive”. For CC(=O)OC(OC(C)=O)c1ccc([N+](=O)[O-])o1, the Potency was “inactive”. In the case of COC(=O)C1=C(C)NC(C)=C(C(=O)OCCCN2CCC(c3ccccc3)(c3ccccc3)CC2)C1c1cccc([N+](=O)[O-])c1 (configuration not stated), the Potency is reported as “inactive”. For CC=O, the Potency was “inactive”. With CCN(CC)CCOc1ccc(C(O)(Cc2ccc(Cl)cc2)c2ccc(C)cc2)cc1 (configuration not stated) the Potency was “inactive”. In the case of N#CSCSc1nc2ccccc2s1, the Potency is reported as “inactive”. With S=C(SSSSSSC(=S)N1CCCCC1)N1CCCCC1 the fluorescence, % of fluorescein control was -0.0182% [at 18.6 µM] (inactive). For Cc1cc(Nc2ccc(O)cc2)ccc1N, the Potency was “inactive”. With CCCCCCOc1cc(C)c(O)c(C)c1C the Potency was “inactive”. In the case of NC(=O)c1nc(-c2cccc(-c3cc(F)ccc3OCC(F)(F)C(F)(F)F)c2)n[nH]1, the Potency is reported as “inactive”. In the case of COC(=O)[C@]1(C)CCC[C@@]2(C)[C@H]1CC=C1C=C(C(C)C)CC[C@@H]12, the Potency is reported as “inactive”. In the case of O=C1NC2CCCCN2C12CCN(CCCN1c3ccccc3CCc3ccc(Cl)cc31)CC2 (configuration not stated), the Potency is reported as “inactive”. For NCCCC(O)(P(=O)(O)O)P(=O)(O)O, the Potency was “inactive”. With Oc1ccc(-c2ccc(O)cc2)cc1 the Potency was “inactive”. With CNCC[C@H](Oc1cccc2ccccc12)c1cccs1 the Potency was “inactive”. For SCCCCCCCCS, the Potency was “inactive”. For NC(=O)C(=O)N/N=C/c1ccc([N+](=O)[O-])o1, the Potency was “inactive”. For C[C@]12CC[C@H]3C(=CCc4cc(O)ccc43)[C@@H]1CCC2=O, the Potency was “inactive”. With CN1[C@@H]2CC[C@H]1CC(OC(=O)C(CO)c1ccccc1)C2 (some centres not stated) the Potency was “inactive”. For O=C1Nc2ccc(Cl)cc2[C@@](C#CC2CC2)(C(F)(F)F)O1, the Potency was “inactive”. With C[C@H]1O[C@@H](O[C@H]2[C@@H](O)C[C@H](O[C@H]3[C@@H](O)C[C@H](O[C@H]4CC[C@@]5(C)[C@H](CC[C@@H]6[C@@H]5C[C@@H](O)[C@]5(C)[C@@H](C7=CC(=O)OC7)CC[C@]65O)C4)O[C@@H]3C)O[C@@H]2C)C[C@H](O)[C@@H]1O the Potency was “inactive”. In the case of CC1=C(/C=C/C(C)=C/C=C/C(C)=C\C=O)C(C)(C)CCC1, the Potency is reported as “inactive”. In the case of CC(C)(C)CC(C)(C)c1ccccc1O, the Potency is reported as “inactive”. For CN(C)CCCN1c2ccccc2CCc2ccccc21, the Potency was “inactive”. With NC1(c2ccc(-c3nc4ccn5c(=O)[nH]nc5c4cc3-c3ccccc3)cc2)CCC1 the Potency was “inactive”.
